Screens from PubChem BioAssay.
G9a inh: G9a (human) methyltransferase inhibition | Q96KQ7 | G9a H3K9 monomethylation, AlphaScreen, 2 h | Potency, µM (titrated, usually from 102 µM), inactives show at the highest dose activity, negative = inhibition, usual class: inhibitors | 8.8% of 350,000 active; note: % is set by controls: 0 for no effect and ±100 for the full control effect; nearly all actives have a fitted effect of over 75% in size
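Compounds were preincubated with 20 nM G9a for 15 min, after which biotinylated H3K9 peptide (500 nM) and SAM (20 uM) started a 2 h room-temperature reaction. Monomethylated product was quantified by antibody-based AlphaScreen chemiluminescence.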
JMJD2A Tudor inh: blocks the human JMJD2A Tudor domain. AlphaScreen JMJD2A-Tudor / H3K4me3 peptide binding. O75164. 4.4% of 390,000 active. Potency, µM (top dose mostly 114 µM), for the others: top-dose activity change, negative = inhibition, actives largely listed as inhibitors; note: % is set by controls: 0 for no effect and ±100 for the full control effect; nearly all actives have a fitted effect of over 50% in size
PLK1 PBD block: PLK1 (human) polo-box domain binding inhibition | P53350 | Plk1 PBD binding of FITC phosphopeptide, fluorescence polarization | Potency, µM, for the others: max response, negative = inhibition, most hits filed as inhibitors | 2.8% of 360,000 active; note: series mostly up to about 57 µM; % is set by controls: 0 for no effect and ±100 for the full control effect; nearly all actives have a fitted effect of over 65% in size
Sfp PPTase inh: inhibitors of Bacillus subtilis Sfp phosphopantetheinyl transferase; Q9F4F7; Biochemical Sfp PPTase activity, qHTS; Potency, µM, for the others: largest response in the series, negative = inhibition, usual class: inhibitors; 3.5% of 310,000 active;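 note: the enzyme is Sfp with the accession as filed and its product quenches rhodamine fluorescence; 0% = enzyme reaction without inhibitor and -100% = no enzyme wells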
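Reaction rates are the 30-min fluorescence difference (ex 525, em 598 nm) in wells containing 15 nM Sfp, 5 uM rhodamine-CoA and 12.5 uM BHQ-2-YbbR at pH 7.6 with 10 mM MgCl2.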
BAZ2B inh: inhibitors of human BAZ2B bromodomain; Q9UIF8; AlphaScreen BAZ2B-H3K14Ac peptide displacement; Potency, µM (highest dose often 114 µM), without a hit: at the top dose activity change, negative = inhibition, actives largely listed as inhibitors; 4.4% of 360,000 active; AID 504333; note: % is set by controls: 0 for no effect and ±100 for the full control effect; nearly all actives have a fitted effect of over 60% in size
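Complex of BAZ2B and biotin-H3K14Ac (50 nM apiece) forms over 30 min at RT, then faces library compounds up to 110 uM for another 30 min; AlphaScreen beads added, 20 min dark incubation, luminescence read.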
HP1b chromo inh: HP1-beta chromodomain-methylated histone interaction inhibition. P83916. Potency, µM (doses to about 114 µM), without a hit: at the highest dose activity change, negative = inhibition, most hits filed as inhibitors. AID 540317. AlphaScreen HP1-beta / biotin-H3K9me3 peptide binding. 0.56% of 390,000 active; note: nearly all actives have a fitted effect of over 70% in size
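HP1-beta protein (50 nM final) preincubated 30 min at room temperature with biotinylated H3(1-18)K9me3 peptide (50 nM) in PBS pH 7.4, 0.01% Tween-20, then compound added for 30 min. AlphaScreen streptavidin donor/nickel chelate acceptor beads (10 ug/mL final), 30 min dark, luminescence read.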
Numbers without * were called inactive; u = inconclusive; x = no result shown; [ ] = dose if it differs, or a comment. Hits are enriched below; roughly 12% of the tested compounds scored in any of these assays. Calls come from the whole dose curve; as a rule, active = well fitted curve in the direction sought with a large enough effect; inconclusive = small, poorly fitted or top-dose-only effect, or another doubt; inactive = no such curve, though single readings can be large; an effect the other way counts as inactive or inconclusive. Potency is the fitted concentration of half-maximal effect.

SMILES	G9a inh	JMJD2A Tudor inh	PLK1 PBD block	Sfp PPTase inh	BAZ2B inh	HP1b chromo inh
CN(C(=O)CSc1nnc(-c2ccco2)n1Cc1ccccc1)C1CCS(=O)(=O)C1 (centres undefined)	11.0%[2.33 µM]	0.0%	-3.5%	x	6.2%	50.0%
Cn1c(SCC(=O)c2cc(Cl)c(Cl)s2)nnc1-c1ccco1	u	u	21.2µM*	17.8µM*	-31.8%	-5.2%
CCc1ccc(NC(=O)CSc2nnc3[nH]c(=O)cc(-c4ccccc4)n23)cc1	u	4.2%	x	x	-23.1%	58.5%
CN(CC(=O)Nc1ccc(Cl)c(Cl)c1)C(=O)CN1C(=O)NC2(CCCC2)C1=O	u	-20.7%	-6.4%	x	9.4%	4.8%
COC(=O)c1sc(S(=O)(=O)Nc2ccc3cn[nH]c3c2)c(C(=O)OC)c1C	u	-0.7%	-4.6%	14.3%	-21.0%	34.1%
COC(=O)[C@@]1(Cc2ccc(F)cc2)[C@H]2c3cc(C(=O)N4CCCC4)n(CCCNc4ncc(C(F)(F)F)cc4Cl)c3C[C@H]2CN1C(=O)c1ccccc1	31.6µM*	u	-5.3%	3.8%	-35.1%	4.3%
CCCS(=O)(=O)N1CCN(CC2CC=CCC2)CC1 (centres undefined)	7.08µM*	0.891µM*	-7.4%	-23.3%	56.2µM*	-54.8%
CCc1ccc(NC(=S)Nn2cnnc2)cc1	7.94µM*	79.4µM*	16.8µM*	14.1µM*	-25.7%	u
Cc1cccc(C(=O)NC(=S)Nc2ccc(N3CCOCC3)cc2)c1	7.94µM*	u	-12.1%	-6.7%	31.6µM*	u
CC(=O)c1ccc(N(CC(=O)NC2CCCCC2)C(=O)c2csnn2)cc1	23.7%	3.0%	-0.4%	4.2%	-17.7%	20.2%
COc1ccc(C(=O)N/N=C/c2ccc(OC)c(CN3CCc4cc(OC)c(OC)cc4C3C)c2)cc1 (centres undefined)	-25.3%	-21.2%	5.2%	100µM*	-17.8%	9.1%
COc1cc(CN(C)CC2CCCN(CCc3cccc(C(F)(F)F)c3)C2)ccc1O (centres undefined)	44.7µM*	-25.2%	0.8%	11.8%	-32.4%	18.2%
COc1ccc(Cl)cc1C(=O)Nc1nnc2n1CCS2	u	-28.1%	x	x	-19.9%	7.5%[57 µM]
Cc1cccc(OCCNc2cc(N3CCOCC3)ccc2[N+](=O)[O-])c1	10µM*	u	1.8%	13.4%	u	-19.4%
COc1cc(Cl)ccc1NC(=S)N(CCCN1CCOCC1)Cc1cn(C)c2ccccc12	17.8µM*	u	5.32µM*	11.2µM*	u	u
CCc1cc(SC#N)cc(CC)c1NC(=O)CCl	50.1µM*	-2.2%	u	-8.9%	1.7%	46.0%
CN1CCN(C2Cc3ccccc3Sc3ccc(Cl)cc32)CC1 (centres undefined)	u	79.4µM*	-8.5%	-23.0%	-36.9%	-24.7%
CNC(=O)c1[nH]cnc1C(=O)N[C@@H](C)C(=O)OCc1ccccc1	-9.1%[12.7 µM]	-33.1%	-0.7%	-12.9%	50.1µM*	65.1%
CC(OC(=O)c1cccc(-n2cnnn2)c1)C(=O)Nc1ccc(N(C)C)cc1 (centres undefined)	7.08µM*	-11.7%	-7.8%	x	-5.4%	27.9%
CCOc1ccc(CCNC(=O)CCn2c(=O)c3cccn3c3cccnc32)cc1	-4.5%[59 µM]	-10.3%	x	x	u	15.8%
CS(=O)(=O)Nc1ccc(Cc2ccc(NS(C)(=O)=O)cc2)cc1	-22.5%[12.7 µM]	7.1%	-7.0%	11.7%	1.1%	31.2%
O=C1NN(c2ccccc2)C(=O)/C1=C\c1cccc(OC(=O)c2cccs2)c1	u	u	1.5µM*	50.1µM*	56.2µM*	3.3%
CCC(NC(=O)c1ccc2nc(Cc3ccc(OC)cc3)oc2c1)c1ccncc1 (centres undefined)	10.7%	0.8%	5.2%	23.2%	-17.6%	59.7%
Cc1ccc(S(=O)(=O)N2CCC(C(=O)OCC(=O)N3CCCC3=O)CC2)cc1C	-38.4%	4.8%	1.0%	x	1.5%	20.9%
COc1ccc(N2C(=O)CC(Sc3nnnn3-c3ccc(F)cc3)C2=O)cc1 (centres undefined)	u	-9.1%	u	15.8µM*	-21.7%	72.8%
COc1ccc(OCC(=O)Nc2ccc3c(c2)nc(CCN2CCN(C)CC2)n3C)cc1	37.0%	u	23.8µM*	17.4%	-19.6%	6.1%
